In PubChem BioAssay (NCI):
This is part of a sample that, as a whole, favours compounds with a hit. Of some 83,000 tested, about 20% had one in any assay.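 Treatment: one concentration, 48 hours, 96-well format. Scoring: percent growth, with anything below 10 considered active.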 A number with no mark means an inactive call. Calls of active or inactive are those of the source.

These molecules were tested on NCI-H23 lung (assay: NCI-60 one-dose screen, 48 h (100 = growth as untreated, 0 = no growth, -100 = all killed)). Details: 10 µM unless noted.
Method: Growth inhibition of the NCI-H23 human Non-Small Cell Lung tumor cell line is measured as a screen for anti-cancer activity. Cells are grown in 96 well plates and exposed to the test compound for 48 hours. Compounds are tested at a single concentration, which is 10^-5 M for most compounds. The reported endpoint is percent growth (GI% or GIPRCNT), where numbers from 0 - 100% represent growth inhibition, and numbers from -100% - 0 represent cell death. For example, a value of 40 represents 60% growth inhibition. A value of 0 means no net growth occurred over the course of the experiment. A value of -40 indicates 40% of cells at the beginning of the experiment died by the end of the experiment. A value of -100 means all cells are dead at the end of the experiment.
NCI-60 Human Tumor Cell Lines Screen was performed using the standard one-dose NCI protocol, which is described in more detail at https://dtp.cancer.gov/discovery_development/nci-60/default.htm.
Compounds with GIPRCNT values below 10 were considered active. Activity score was based on GIPRCNT using the following formula: […]
Score is 0 for GIPRCNT values of 100 or above, 50 for GIPRCNT values of 0, and 100 for GIPRCNT values of -100.
For `O=C(Cc1ccc(NC(=O)c2cccc(Cl)c2)cc1)NCc1ccccc1`, the growth was 73.2%. With `COc1cc(-c2nc3cc(Cl)c(Cl)cc3[nH]2)ccc1OCC(=O)N=Nc1c(O)[nH]c2ccc(Cl)cc12` the growth was -3.62% (active). Work on `Cc1ccc(-c2nc(N3CCNCC3)c3oc(-c4ccc(C)cc4)nc3n2)cc1` yielded a growth of 75.6%. `COc1cc(C2C(C(=O)OCc3ccccc3)=C(C)NC(C)=C2C(=O)OCc2ccccc2)cc(OC)c1OC` showed a growth of 29.3%. `C=C(CNCCO)[C@@H]1CC[C@]2(CO)CC[C@]3(C)[C@H](CC[C@@H]4[C@@]5(C)CCC(N)C(C)(C)[C@@H]5CC[C@]43C)[C@@H]12` (stereo not given in full) was tested, and the growth was 83.7%. For `CC1(C)C(N)=Nc2cc(OCCCN3Cc4ccccc4C3)c(OCC3CC3)cc21`, the growth was 93.5%. With `CC[N+]1(CC)CC[N+]2(CCCC(C)CC2)CC1` (stereo not given) the growth was 102%. In the case of `Cc1cccc[n+]1C1c2ccccc2-c2ccccc21`, the growth is reported as 103%. Molecule `CCc1ccc(CCC(=O)Nc2ncc(Cc3ccccc3)s2)o1` has a growth of 37.6%. `Nc1ncnc2c1N=C(c1ccc3c(c1)OCO3)CC(c1cccc(Nc3ccnc4cc(C(F)(F)F)ccc34)c1)N2` (stereo not given) gave a growth of 84.2%. In the case of `COc1cc(/C=C2\CN(S(=O)(=O)c3ccccc3)C/C(=C\c3cc(CN4CCCCC4)c(O)c(OC)c3)C2=O)cc(CN2CCCCC2)c1O`, the growth is reported as -74.7% (active). With `O=C(CN1CCCCCC1)Nc1nc2ccc(NCc3ccc(Cl)cc3)cc2s1` the growth was 97.3%. `C/C(=N\O)c1ccc(NC(=O)CSc2nnc(-c3cc(-c4ccc(S(N)(=O)=O)cc4)nc4ccccc34)n2-c2ccccc2)cc1` gave a growth of 89.6%. With `CC1C=CC(OC(=O)C(C)(O)CCC(O)(C(=O)OC2CC(O)C(C(C)C)CC2(C)O)C(C)C)(C(C)C)CC1` (stereo not given) the growth was -70.5% [4.63 µM] (active). With `C=C1CC[C@@H]2C(C)(C)[C@@H](O)CC[C@@]2(C)[C@@H]1COc1ccc2ccc(=O)oc2c1` the growth was 75.3%. `CCOC(=O)C(=Cc1ccc(-c2ccccc2)cc1)C(=O)OCC` showed a growth of 38.6%. For `C#CCNC(=O)[C@]1(C)CCC[C@@]2(C)[C@H]1CC=C1C=C(C(C)C)CC[C@@H]12`, the growth was 100%. `O=C1Nc2ccccc2/C1=C/c1cccn1C(=O)c1ccc(Cl)s1` showed a growth of 30.2%. `O=C(NCc1cccc(CNC(=O)Nc2nc3ccccc3[nH]2)c1)Nc1nc2ccccc2[nH]1` was tested, and the growth was -65.1% (active). `CCCn1nc(C(=O)N(C)Cc2ccccc2)c2c1CCC(N1CCc3ccccc31)C2` (stereo not given) was tested, and the growth was 97.9%. Molecule `CC(C)CCN(CCC(C)C)CC(O)c1cc2c(c3ccccc13)CCCC2` (stereo not given) has a growth of 56.6%. With `Nc1nc(N)c(N=Nc2ccccc2)c(-c2ccccc2)n1` the growth was 65.4%. `N#Cc1nc(-c2ccccc2)oc1S(=O)(=O)N1CCN(c2ccc(F)cc2)CC1` was tested, and the growth was 80.8%. Work on `CCN1CCN(CCNc2nccc(-c3c(-c4ccc(F)c(OC)c4)nc4sccn34)n2)S1(=O)=O` yielded a growth of 78.2%. Work on `COc1cc(OC)cc(-c2ccc(-c3ccc(C(=N)N)o3)o2)c1` yielded a growth of 76.6%. Molecule `Cc1ccc2nc(-c3ccc(C(=O)NNC(=S)Nc4ccccc4)cc3)[nH]c2c1` has a growth of 91.5%. In the case of `Cc1ccnc(Nc2ccc([N+](=O)[O-])c(NCCN3CCOCC3)n2)c1`, the growth is reported as 42%. In the case of `CC1=CC(c2ccco2)=C2C(N)=NNC2N1` (stereo not given), the growth is reported as 97.6%. For `CCN1C(=O)N(CC)C2C1NN=c1s/c(=C\c3ccc(C(F)(F)F)cc3)c(=O)n12` (stereo not given), the growth was 26.7%. In the case of `[2H]C([2H])([2H])Oc1ccc(F)cc1/C=C/C(=O)/C=C(/C=C/c1cc(F)ccc1OC([2H])([2H])[2H])OB(F)F`, the growth is reported as 76.6%. For `CC1=C(CCC(C)NCc2ccc(OCCCN3CCCCC3)cc2)C(C)(C)CCC1` (stereo not given), the growth was -42.9% (active). In the case of `COc1cc(-c2nc3sccn3c2-c2ccnc(NCCNS(=O)(=O)c3ccc(Cl)cc3)n2)ccc1F`, the growth is reported as 18.7%. With `CC1=CCC(OC(=O)C(C)(C)CC(O)(C(C)O)C(O)C2(C)C=CC(Cc3ccc(C(C)C)cc3)(C(C)C)CC2)(C(C)C)CC1` (stereo not given) the growth was 95.6%. With `CCOC(=O)c1cc(C(=O)c2cc(OC)c(OC)c(OC)c2)n2ccccc12` the growth was 38.9%. `CCCCC#Cc1c(I)n(C)c(=O)[nH]c1=O` was tested, and the growth was 14.4%. In the case of `COc1ccc(-c2nc(/C=C3\C(=O)N(C)c4ccccc43)c3ccccn23)cc1`, the growth is reported as 76.2%. `CN(Cc1cc(Br)cc(Br)c1O)Cc1cc(Br)cc(Br)c1O` was tested, and the growth was 36.9%. `C=C1C(=O)O[C@H]2[C@H]1CC/C(COC(=O)CSCSCC(=O)OC/C1=C/CC[C@@]3(C)O[C@H]3[C@H]3OC(=O)C(=C)[C@@H]3CC1)=C\CC[C@@]1(C)O[C@@H]21` was tested, and the growth was 24.6%. `NS(=O)(=O)c1ccc(C(=O)NN2C(=O)c3c(Br)c(Br)c(Br)c(Br)c3C2=O)cc1` was tested, and the growth was 104%. `Cc1ccc(-c2nc3nc(-c4ccccc4)nc(N4CCCN(S(C)(=O)=O)CC4)c3o2)cc1` was tested, and the growth was 86.6%.
